Experimental data from PubChem BioAssay (EPA / NIEHS).
“And” between values parts separate entries of the source, which are not always exact repeats. Equal entries are not always repeated. Records with an inconclusive call do not appear. The source holds several records for some structures; these can differ, active in one and inactive in another. The source made the active and inactive calls. Rule for the calls, unless noted: active = hit-call score of the fitted dose curve at least 0.9, where 1 is the maximum; inconclusive = response in the unintended direction; inactive = score below 0.9.

Key:
[1] = read-out: X-box binding protein 1 (XBP1), XBP1 (gene 7494); assay: LTEA_HepaRG_XBP1: Life Technologies and Expression Analysis (LTEA) Assay for X-box binding protein 1 (XBP1) using HepaRG (AID 2283540; active = hit-call score of the fitted dose curve at least 0.9, where 1 is the maximum; inactive = score below 0.9); details: mRNA level, 48 h; actives raise or lower the signal
Outline: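 Differentiated human HepaRG cells in serum-free induction medium were exposed in duplicate for 48 h to eight half-log concentrations up to 100 uM in 0.5% DMSO. XBP1 mRNA was quantified by qRT-PCR, normalised to ACTB, GAPDH and POLR2A, with bidirectional fitting against DMSO.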

[2] = LTEA_HepaRG_LDH_cytotoxicity: Cytotoxicity Assessment in the Life Technologies and Expression Analysis (LTEA) Assay (AID 2283563);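 for AC50: LDH activity released into spent culture medium as a marker of cell death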
Outline: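 Differentiated human HepaRG cells, plated 48 h beforehand, were switched to serum-free induction medium and exposed for 48 h to eight half-log concentrations (top 100 uM) in 0.5% DMSO. LDH was measured in spent medium; activity was fitted relative to DMSO vehicle.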

[3] = ATG_XTT_Cytotoxicity: Cytotoxicity Assessment in the Attagene TRANS-FACTORIAL HepG2 Assay (AID 2283584)
Outline: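 HepG2 human liver cells, transiently transfected with multiple GAL4-UAS reporter units, were dosed and read at 24 h by XTT as cell number. Loss of signal was fitted relative to DMSO negative control baseline.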

[4] = TOX21_p53_BLA_p2_viability: Viability Assessment in the Tox21 HCT-116 p53 Agonism Beta-lactamase Assay, Phase 2 (AID 2283591);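 note: compound exposure lasted 16 h at 37 °C; actives lower the ATP signal meaning cytotoxicity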
Outline: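 Cytotoxicity readout: CellTiter-Glo ATP luminescence, 30 min at room temperature, after the beta-lactamase read. Cells were HCT116 exposed 16 h at 37C to compounds pin-transferred at 217-fold dilution from DMSO stocks.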

[5] = molecular target: Cellular tumor antigen p53 (Homo sapiens) (UniProt P04637); assay: TOX21_p53_BLA_p2_ratio: Tox21 HCT-116 p53 Agonism Beta-lactamase Assay, Ratio, Phase 2 (AID 2283592)
Outline: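 Ratio endpoint: beta-lactamase cleavage of CCF4-AM, blue (460 nm) over green (530 nm). HCT116 reporter line; 16 h treatment, 37C; substrate 2 h RT.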

[6] = TOX21_p53_BLA_p3_viability: Viability Assessment in the Tox21 HCT-116 p53 Agonism Beta-lactamase Assay, Phase 3 (AID 2283593);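 note: cells exposed to compound for 16 h before reading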
Outline: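 Cellular ATP was quantified by CellTiter-Glo luminescence, read after 30 min at room temperature. Beforehand, HCT116 cells (4000/well) received compound 5 h post-seeding, 217-fold diluted from DMSO, then incubated 16 h at 37C.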

[7] = molecular target: Cellular tumor antigen p53 (Homo sapiens) (UniProt P04637); assay: TOX21_p53_BLA_p3_ratio: Tox21 HCT-116 p53 Agonism Beta-lactamase Assay, Ratio, Phase 3 (AID 2283596)
Outline: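 Cells were seeded at 4000/well, rested 5 h at 37C, then dosed with DMSO compound solutions (217-fold dilution) for 16 h. CCF4-AM substrate was loaded for 2 h at room temperature, and the 460/530 nm emission ratio was fitted for gain of signal versus DMSO.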

[8] = TOX21_p53_BLA_p4_viability: Viability Assessment in the Tox21 HCT-116 p53 Agonism Beta-lactamase Assay, Phase 4 (AID 2283597);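 note: hits lower the luminescence signal meaning cytotoxicity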
Outline: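 Cytotoxicity was inferred from loss of CellTiter-Glo luminescence. HCT116 cells had been dosed with compounds after 5 h plating, incubated 16 h at 37C and 5% CO2, and exposed to the CCF4-AM substrate for 2 h.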

[9] = molecular target: Cellular tumor antigen p53 (Homo sapiens) (UniProt P04637); assay: TOX21_p53_BLA_p5_ratio: Tox21 HCT-116 p53 Agonism Beta-lactamase Assay, Ratio, Phase 5 (AID 2283599)
Outline: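 Beta-lactamase reporter ratio (blue 460 nm over green 530 nm, 405 nm excitation) after 2 h CCF4-AM loading, in HCT-116 cells exposed 16 h at 37 C to compounds pinned at 217-fold dilution. Increases relative to DMSO baseline scored.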

[10] = TOX21_p53_BLA_p5_viability: Viability Assessment in the Tox21 HCT-116 p53 Agonism Beta-lactamase Assay, Phase 5 (AID 2283600)
Outline: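 Luciferase-coupled ATP quantitation of cells treated for 16 h (37C, 5% CO2) with test chemicals delivered in DMSO via a 217-fold dilution; 4000 cells/well; reagent incubated 30 min at room temperature before luminescence reading.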

[11] = Tanguay_ZF_120hpf_MORT_legacy: (Legacy) Oregon State University Tanguay Lab 120 Hour Post-fertilization zebrafish Assay for Mortality (AID 2283633);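 for AC50: fitted as increase in binary mortality versus DMSO negative control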
Outline: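 Dechorionated Tropical 5D wild-type zebrafish embryos, one per well from 6 hpf, were statically exposed at 28C in the dark until 120 hpf (0.64% DMSO final). Mortality was scored as present/absent by brightfield microscopy, fitted positively versus DMSO.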

[12] = Tanguay_ZF_120hpf_YSE_legacy: (Legacy) Oregon State University Tanguay Lab 120 Hour Post-fertilization zebrafish Assay for Yolk Sac Edema (AID 2283634)
Outline: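 Tropical 5D wild-type embryos, dechorionated with pronase at 4 hpf, were exposed singly from 6 hpf to 120 hpf under static, sealed, dark conditions at 28C with 0.64% DMSO final. Yolk sac edema was scored present/absent by brightfield microscopy.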

[13] = Tanguay_ZF_120hpf_AXIS_legacy: (Legacy) Oregon State University Tanguay Lab 120 Hour Post-fertilization zebrafish Assay for Body Axis Malformation (AID 2283635);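 for AC50: potency for an increased fraction of larvae scored with body axis malformation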
Outline: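 Tropical 5D wild-type zebrafish embryos, dechorionated with pronase at 4 hpf, were placed singly in wells at 6 hpf and exposed statically to test chemical (0.64% DMSO final) at 28C until 120 hpf, then scored by brightfield for body axis defects.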

[14] = Tanguay_ZF_120hpf_EYE_legacy: (Legacy) Oregon State University Tanguay Lab 120 Hour Post-fertilization zebrafish Assay for Eye Malformation (AID 2283636);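 note: binary presence or absence of eye malformation scored by brightfield in 120 hpf larvae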
Outline: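 Binary brightfield scoring of eye defects at 120 hpf after static exposure from 6 hpf of single pronase-dechorionated wild-type embryos (28C, 0.64% DMSO). Non-mortality endpoints omitted where embryos died; fit vs DMSO.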

[15] = Tanguay_ZF_120hpf_SNOU_legacy: (Legacy) Oregon State University Tanguay Lab 120 Hour Post-fertilization zebrafish Assay for Snout Malformation (AID 2283637)
Outline: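 Binary snout-malformation call at 120 hpf in wild-type 5D embryos, chorion removed by pronase, under static exposure from 6 hpf at 28C (0.64% DMSO). Embryos dying by 24 or 120 hpf excluded.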

[16] = Tanguay_ZF_120hpf_OTIC_legacy: (Legacy) Oregon State University Tanguay Lab 120 Hour Post-fertilization zebrafish Assay for Otic Vesicle Malformation (AID 2283639)
Outline: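 Statically exposed wild-type 5D zebrafish embryos, kept sealed and dark at 28C through 120 hours post fertilization, were examined by brightfield microscopy for otic vesicle defects. Responses were recorded as present or absent and analysed relative to DMSO.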

[17] = Tanguay_ZF_120hpf_PE_legacy: (Legacy) Oregon State University Tanguay Lab 120 Hour Post-fertilization zebrafish Assay for Pericardial Edema (AID 2283640);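 for AC50: potency for increased incidence of pericardial edema versus DMSO baseline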
Outline: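 Tropical 5D wild-type zebrafish embryos were exposed statically to 120 hpf at 28C, sealed and foil-covered, in 0.64% DMSO final. Pericardial edema was scored present/absent by brightfield microscopy; dead embryos were not scored.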

[18] = Tanguay_ZF_120hpf_BRAI_legacy: (Legacy) Oregon State University Tanguay Lab 120 Hour Post-fertilization zebrafish Assay for Brain Malformation (AID 2283641)
Outline: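 Tropical 5D wild-type zebrafish embryos were exposed statically in sealed, foil-covered plates at 28C until 120 hpf, with 0.64% (vol/vol) final DMSO. Brain malformation was scored present/absent by brightfield microscopy, relative to DMSO baseline.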

[19] = Tanguay_ZF_120hpf_SOMI_legacy: (Legacy) Oregon State University Tanguay Lab 120 Hour Post-fertilization zebrafish Assay for Somite Malformation (AID 2283647)
Outline: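 Tropical 5D wild-type zebrafish embryos, dechorionated with pronase at 4 hpf, were placed singly at 6 hpf and statically exposed until 120 hpf at 28C in 0.64% DMSO. Somite malformation was scored present/absent by brightfield microscopy versus DMSO.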

[20] = molecular target: Cellular tumor antigen p53 (Homo sapiens) (UniProt P04637); assay: TOX21_p53_BLA_p4_ratio: Tox21 HCT-116 p53 Agonism Beta-lactamase Assay, Ratio, Phase 4 (AID 2283601)
Outline: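 Signal is the blue/green (460nm/530nm) ratio of cleaved versus uncleaved CCF4-AM substrate, read after 2 h substrate loading. Cells were HCT116 carrying the p53-responsive beta-lactamase reporter, dosed 16 h at 37C, 5% CO2; CellTiter-Glo measured in parallel.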

Measured: AC50

Chain of Cellular tumor antigen p53 (Homo sapiens) (P04637 whole entry, looked up): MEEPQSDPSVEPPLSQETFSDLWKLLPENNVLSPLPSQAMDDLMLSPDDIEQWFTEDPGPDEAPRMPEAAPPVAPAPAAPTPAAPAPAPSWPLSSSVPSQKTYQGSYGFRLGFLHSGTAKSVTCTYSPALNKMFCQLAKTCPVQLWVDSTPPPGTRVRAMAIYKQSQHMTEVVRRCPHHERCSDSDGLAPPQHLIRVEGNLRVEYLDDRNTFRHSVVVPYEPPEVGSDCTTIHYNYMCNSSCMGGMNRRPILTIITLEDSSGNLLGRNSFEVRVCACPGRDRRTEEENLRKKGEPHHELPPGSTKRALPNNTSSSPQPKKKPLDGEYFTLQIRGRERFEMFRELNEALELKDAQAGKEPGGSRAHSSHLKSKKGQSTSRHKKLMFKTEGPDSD

O=C(O)C(Cl)(Cl)Cl
not listed: [20]
inactive: all other assays above

ClC(Cl)=C(Cl)C(Cl)=C(Cl)Cl
inactive: [3]

CN(C)N=O
not listed: [4] | [5] | [13]
inactive: all other assays above

O=Cc1cccc(Oc2ccccc2)c1
inactive: [3]

O=C(O)C(F)(F)C(F)(F)C(F)(F)C(F)(F)C(F)(F)C(F)(F)F
not listed: [4] | [5] | [7] | [10] | [15] | [19] | [20]
inactive: all other assays above

Oc1cccc2cccnc12
active: [11] 27.2 µM
not listed: [5] | [7] | [9] | [14] | [20]
inactive: all other assays above

CCC(C)(C)c1ccc(O)c(C(C)(C)CC)c1
active: [4] 46.1 µM and 45.7 µM | [5] 72.7 µM and 66.4 µM | [6] 52.9 µM and 64 µM | [7] 79.3 µM and 85.5 µM | [9] 22.9 µM and 70.8 µM | [10] 22.2 µM and 45.7 µM | [20] 54.3 µM
not listed: [8]
inactive: all other assays above

C[C@]12CCC(=O)C[C@@H]1CC[C@@H]1[C@@H]2CC[C@]2(C)[C@@H](O)CC[C@@H]12
not listed: [8]
inactive: all other assays above

Fc1ccc(C2(Cn3cncn3)OC2c2ccccc2Cl)cc1 (stereo not given)
inactive: [3]

C[C@@H]1C[C@@H]([C@H](O)CC2CC(=O)NC(=O)C2)C(=O)[C@@H](C)C1
inactive: [3] | [4] | [5] | [6] | [7] | [9] | [10] | [20] | [12] | [13] | [14] | [16] | [17] | [18] | [19]
active: [1] 16.7 µM | [2] 45.1 µM | [5] 13.5 µM | [11] 43.2 µM

CC12CC1(C)C(=O)N(c1cc(Cl)cc(Cl)c1)C2=O (stereo not given)
not listed: [8]
inactive: all other assays above

CCOP(=S)(OCC)Oc1ccc(S(C)=O)cc1 (stereo not given)
inactive: [3]

O=c1[nH]c(=O)[nH]c(=O)[nH]1
not listed: [4] | [10]
inactive: all other assays above

CCC(=O)C(CC(C)N(C)C)(c1ccccc1)c1ccccc1 (stereo not given)
active: [13] 31.3 µM | [15] 29.1 µM | [17] 7.24 µM
not listed: [4] | [6] | [8] | [10] | [12]
inactive: all other assays above

O=C(Nc1ccc2[nH]ccc2c1)c1cc2cc(F)ccc2n1Cc1cccc(F)c1
active: [2] 38.3 µM | [5] 59.4 µM | [7] 86.7 µM | [8] 46.1 µM | [9] 83.2 µM | [20] 42.2 µM
not listed: [3] | [4]
inactive: all other assays above
